Sampled rows, rich in hits. Any-hit rate of the full collection: about 10%.
3T3 cytotox = Cytotoxic Profiling in NIH 3T3 Cell Line of Diverse Libraries Using Quantitative High-Throughput Screening. NIH 3T3 viability, CellTiter-Glo ATP luminescence, 48-72 h. Potency, µM (titrated, usually from 96.7 µM), usual class: inhibitors. 94,000 tested, 4.3% active; further: nearly all actives have a fitted effect of over 55% in size
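Cells were seeded at 400 per well, treated with pin-transferred compound, and kept 48 or 72 hr at 37 °C before CellTiter-Glo addition and luminescence imaging of cellular ATP.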
hNpr1 antagonist = Natriuretic polypeptide receptor (hNpr1) antagonism - Primary qHTS | Atrial natriuretic peptide receptor 1 (Homo sapiens), P16066 | HEK293 hNpr1 GloSensor cGMP, ANP-stimulated luminescence | Potency, µM (doses to about 46.3 µM), actives largely listed as inhibitors | 76,000 tested, 1.6% active; calls by dose curve; further: nearly all actives have a fitted effect of over 60% in size
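Compound pre-incubated 30 min at room temperature on GloSensor-loaded HEK293 cells stably carrying hNpr1 and the pGS-40F cGMP biosensor. Stimulation uses hNppA at 0.1 nM final; luminescence is taken at baseline and 20 min post-agonist.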
GPT2 inhibitor = Primary qHTS assay for inhibitors of Glutamate pyruvate transaminase 2 (GPT2); Alanine aminotransferase 2 (Homo sapiens), Q8TD30; Recombinant GPT2, coupled pyruvate oxidase/HRP Amplex Red fluorescence; Potency, µM (series often up to 57.7 µM), usual class: inhibitors; 100,000 tested, 0.25% active; further: nearly all actives have a fitted effect of over 60% in size
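Recombinant GPT2 (10ng/uL) with 250uM a-KG and 2mM L-alanine, 30 min at room temperature, in HEPES pH 7.5 buffer. Pyruvate detected by pyruvate oxidase/HRP/Amplex Red fluorescence after 30 min in the dark; AOA (50uM) as positive control.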
FLuc inh = Firefly luciferase inhibition profiling of diverse chemical library using quantitative high-throughput screening | Luciferin 4-monooxygenase (Photinus pyralis), P08659 | purified P. pyralis luciferase, luminescence, biochemical | Potency, µM (top dose mostly 115 µM), most hits filed as inhibitors | 76,000 tested, 2.5% active | AID 1347043, 2019; further: nearly all actives have a fitted effect of over 65% in size
Target sequence (P08659 whole entry, looked up): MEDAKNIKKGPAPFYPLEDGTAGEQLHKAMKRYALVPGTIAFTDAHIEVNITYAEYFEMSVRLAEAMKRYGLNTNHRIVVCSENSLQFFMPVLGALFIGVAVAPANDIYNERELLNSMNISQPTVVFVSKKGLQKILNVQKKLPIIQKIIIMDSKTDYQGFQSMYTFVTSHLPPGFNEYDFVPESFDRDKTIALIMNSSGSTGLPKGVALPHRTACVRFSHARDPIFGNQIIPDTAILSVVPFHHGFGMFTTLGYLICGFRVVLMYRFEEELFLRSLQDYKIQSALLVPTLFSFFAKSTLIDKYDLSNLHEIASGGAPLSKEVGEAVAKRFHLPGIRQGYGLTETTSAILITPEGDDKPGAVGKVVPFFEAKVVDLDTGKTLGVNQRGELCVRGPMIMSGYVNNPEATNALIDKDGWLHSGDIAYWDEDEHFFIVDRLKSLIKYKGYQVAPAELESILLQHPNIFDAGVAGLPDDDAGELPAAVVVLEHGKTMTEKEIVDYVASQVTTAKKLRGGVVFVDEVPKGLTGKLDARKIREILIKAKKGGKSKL
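Cell-free enzyme assay, 10nM P. pyralis luciferase, luciferin and ATP each at 10uM. Inhibition profiled over a 6-point titration, read as luminescence.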
HEK293 tox = Cytotoxic Profiling in HEK 293 Cell Line of Diverse Libraries Using Quantitative High-Throughput Screening | AID 1345083, 2018 | 94,000 tested, 6.6% active | HEK 293 viability, ATP luminescence (CellTiter-Glo), 48-72 h | Potency, µM (titrated, usually from 115 µM), usual class: inhibitors; further: nearly all actives have a fitted effect of over 60% in size
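Pintool-delivered compounds were incubated with HEK 293 cells (250 cells/well) at 37 degree Celsius for 48 or 72 hr. ATP-dependent luminescence (CellTiter-Glo) then reported remaining viable cells.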
Of the large screens only hits and unclear results are named; the others gave an inactive call. Unless noted, the call rests on the fitted dose curve; in most records, active means well fitted curve in the direction sought with a large enough effect; inconclusive means small, poorly fitted or top-dose-only effect, or another doubt; inactive means no such curve, though single readings can be large; an effect the other way counts as inactive or inconclusive.

Cc1ccc(C(=O)N2CCC(Cc3nc(-c4cnccn4)no3)CC2)cc1C	3T3 cytotox inconclusive
CC1Oc2ccc(NC(=O)c3cccs3)cc2CN(CCOc2ccccc2)C1=O (centres undefined)	3T3 cytotox inconclusive, HEK293 tox 40µM
CC(C)C[C@@H]1N[C@H](C(=O)NCCN(C)C)Cc2cn(Cc3ccccn3)c3cccc1c23	3T3 cytotox 28.2µM, HEK293 tox inconclusive
CC(C)CNc1ccc2c(n1)C(C)(C(=O)NCc1cccnc1)CN(Cc1ccccc1)C2 (centres undefined)	3T3 cytotox inconclusive, HEK293 tox inconclusive
O=C(CCC1CCCC1)N1CCC2(CC1)CC(N(Cc1ccc(F)cc1)C1CC1)CCO2 (centres undefined)	3T3 cytotox inconclusive, HEK293 tox inconclusive
CN(C)Cc1ccc(-c2cc3c(ccn3Cc3ccncc3)c(N3CCOCC3)n2)cc1	3T3 cytotox inconclusive, HEK293 tox 100µM
CCOc1cc(C(=O)NC2CCN(c3cc(-c4cccs4)[nH]n3)C2)cc(OCC)c1OCC (centres undefined)	3T3 cytotox inconclusive, HEK293 tox 44.7µM
O=C(NCc1ccc(Cl)cc1)c1c[nH]c2ncccc12	3T3 cytotox inconclusive, FLuc inh 28µM, HEK293 tox inconclusive
COc1ccc(-c2nnc3ccc(NC(C)C)nn23)nc1	3T3 cytotox 50.1µM
O=C(CN1CC2CC(C1)[C@H]1CCCC(=O)N1C2)NCCCN1CCCCC1 (some centres undefined)	none
O=c1cc(-c2ccccn2)oc2c(NC3CCOCC3)nccc12	3T3 cytotox 14.1µM
OCC1CN(c2ncccn2)CC12CCN(Cc1ccc3cc[nH]c3c1)CC2 (centres undefined)	none
COc1cccc(Nc2ncc3c(n2)C(C)(C(=O)NCc2ccc4c(c2)OCO4)CC3)c1 (centres undefined)	3T3 cytotox inconclusive, hNpr1 antagonist inconclusive, HEK293 tox 32µM
O=C(NCCc1ccccc1F)c1nc2sccn2c1-c1ccncc1	3T3 cytotox inconclusive, HEK293 tox inconclusive (no result: hNpr1 antagonist, FLuc inh)
C=CCOc1c(OC)ccc2c1CN(CC1CC1)C(=O)CCN2C[C@@H](O)COCc1ccccc1	3T3 cytotox inconclusive, HEK293 tox 45µM (no result: hNpr1 antagonist, GPT2 inhibitor, FLuc inh)
COc1ccnc(-c2nnc3ccc(Nc4cc(OC)c(OC)c(OC)c4)nn23)c1	3T3 cytotox 50.1µM, HEK293 tox inconclusive
CN1CCC(NC(=O)c2nc3nc(-c4ccccc4)c(-c4cccc(O)c4)cc3n2C)CC1	3T3 cytotox 11µM, HEK293 tox 35µM
Cc1ccc(-c2ccc3c(ccc4sc5c(c43)NC[C@@H](C)NC5=O)n2)cn1	none (no result: 3T3 cytotox, hNpr1 antagonist, FLuc inh, HEK293 tox)
O=C(NCCc1ccccn1)c1nc(-c2ccccc2)cc2[nH]ccc12	3T3 cytotox inconclusive, FLuc inh inconclusive, HEK293 tox 79.4µM
CC1(c2cccnc2)N(Cc2ccccc2)C(=O)OC12CCN(C(=O)c1cnccn1)CC2 (centres undefined)	3T3 cytotox 28.2µM
O=C(c1ccc(F)cc1)N1CCC(N2CCCNC2=O)CC1	none
COc1ccc(N2CC3CCC(C2)N3Cc2ccc(C#N)cc2)cc1	GPT2 inhibitor 10µM (no result: hNpr1 antagonist, FLuc inh)
COCC(=O)NC1CCC12CCN(C(=O)c1ccco1)CC2 (centres undefined)	none
O=C(c1ccccc1F)N1CCC2(CC1)NCCc1c2[nH]c2ccccc12	HEK293 tox 79µM
CC(C)(C#N)c1ccc(-c2cc(CO)ccn2)cc1	3T3 cytotox inconclusive, GPT2 inhibitor inconclusive, FLuc inh 32µM, HEK293 tox inconclusive
COCC1CN(C2CCC2)CC12CCN(C(=O)C1(c3ccccc3)CC1)CC2 (centres undefined)	3T3 cytotox inconclusive, HEK293 tox 32µM
COc1cccc(CN(Cc2ccccc2)[C@H]2C[C@H]3CCOC[C@@]3(c3ccccc3)C2)c1	HEK293 tox inconclusive (no result: hNpr1 antagonist, GPT2 inhibitor, FLuc inh)

Bioassay records (PubChem)
